# According to PubChem BioAssay (NCATS):
# Records with an inconclusive call do not appear. Where a call stands in place of a potency, no number is given. A number with no mark means an inactive call. Activity calls are given as the source filed them. Calls follow the shape of the dose curve; as a rule, active = well fitted curve in the direction sought with a large enough effect; inconclusive = small, poorly fitted or top-dose-only effect, or another doubt; inactive = no such curve, though single readings can be large; an effect the other way counts as inactive or inconclusive. Peptide text beside a SMILES is read from it. * marks the point of attachment. AFC = O=c1cc(C(F)(F)F)c2ccc(N*)cc2o1
# Tests used:
# [1] = biological target: Cellular tumor antigen p53 (Homo sapiens) (UniProt P04637); assay: Primary qHTS for small molecule compounds that upregulate eGFP-tagged delta133p53alpha (in N-terminal) cells. (AID 2060322); settings: NCI-H358 eGFP-delta133p53alpha fluorescence, 24 h; activation: active compounds read high; also: nearly all actives have a fitted effect of over 75% in size; also: potency is read from the fitted curve at half-maximal effect
# Chain of Cellular tumor antigen p53 (Homo sapiens) (P04637 whole entry, looked up): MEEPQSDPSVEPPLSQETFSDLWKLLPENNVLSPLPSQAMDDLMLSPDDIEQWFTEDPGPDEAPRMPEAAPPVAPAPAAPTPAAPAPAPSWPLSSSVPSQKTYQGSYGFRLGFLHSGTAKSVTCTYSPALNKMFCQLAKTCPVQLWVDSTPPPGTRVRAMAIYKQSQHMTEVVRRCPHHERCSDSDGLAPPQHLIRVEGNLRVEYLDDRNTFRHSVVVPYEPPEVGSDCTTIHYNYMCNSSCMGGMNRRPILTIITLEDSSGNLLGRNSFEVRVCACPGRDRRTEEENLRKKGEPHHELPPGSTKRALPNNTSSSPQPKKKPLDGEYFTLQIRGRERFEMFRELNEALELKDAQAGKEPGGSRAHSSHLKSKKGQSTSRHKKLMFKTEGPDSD
# How it was run: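 NCI-H358 cells pre-induced 24 h with 10 ng/ml doxycycline to express N-terminal eGFP-delta133p53alpha, then dosed 24 h at 37C without doxycycline; fixed, Hoechst-stained, GFP intensity by laser scanning cytometry, normalized to DMSO (0%) and 57.5 uM 5-azacytidine (100%).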
# [2] = biological target: Aldehyde dehydrogenase, mitochondrial (Homo sapiens) (UniProt P05091); assay: qHTS for Inhibitors of the Aldehyde Dehydrogenase Family (ALDH2) Primary screen (AID 2061308); settings: ALDH2 enzyme inhibition qHTS, 1536-well; series mostly up to 56 µM; also: nearly all actives have a fitted effect of over 55% in size
# [3] = biological target: Retinaldehyde dehydrogenase 3 (Homo sapiens) (UniProt P47895); assay: qHTS for Inhibitors of the Aldehyde Dehydrogenase Family (ALDH1A3) Primary screen (AID 2061315); settings: ALDH inhibition qHTS; series mostly up to 56 µM
SMILES,Potency [1],Potency [2],Potency [3],activation [1] [%],"activity change, negative = inhibition [2]","activity change, negative = inhibition [3]"
COc1cccc(-c2cn(-c3ccc(CCN4CCC(O)CC4)cc3)c3ncnc(N)c23)c1,6.01 µM (active),inactive,inactive,,,
CC(C)(C)NS(=O)(=O)c1cncc(-c2cc(F)c3nc(N)nn3c2)c1,,inactive,inactive,5.36,,
O=C(Cc1ccc(-c2ccccc2)cc1)NC1CCC1,,inactive,inactive,-1,,
CC1(C)CC[C@]2(C(=O)O)CC[C@]3(C)C(=CCC4[C@@]5(C)C[C@@H](O)[C@H](O)C(CO)(CO)C5CC[C@]43C)C2[C@@H]1O (some centres not stated),,inactive,inactive,-9.16,,
C=C1C(OC(C)=O)CCC2(C)CC3(O)OC(=O)C(C)=C3CC12 (configuration not stated),,inactive,inactive,-3.57,,
C=C(C)[C@@]1(O)C[C@@]2(C)C(=CC1=O)CC[C@@H](O)[C@@H]2C,,inactive,inactive,-3.82,,
COC(=O)c1ccnc(-c2cc(C(=O)NCCc3ccccc3)ccn2)c1,,inactive,inactive,3.67,,
O=S(=O)(O)c1ccc(Nc2ncnc3c2ncn3[C@@H]2O[C@H](CO)[C@@H](O)[C@H]2O)cc1,,inactive,inactive,-3,,
C[C@@H]1O[C@@H](OC2C(CO)OC(OCC3OC(OC(=O)[C@]45CCC(C)(C)CC4C4=CCC6[C@@]7(C)CC[C@@H](O)[C@](C)(C(=O)O)C7CC[C@@]6(C)[C@]4(C)CC5)C(O)C(O)C3O)C(O)C2O)[C@H](O)[C@H](O)[C@H]1O (some centres not stated),,inactive,inactive,-3.82,,
CC(=O)N[C@@H](CC(C)C)C(=O)N[C@@H](CCC(=O)O)C(=O)N[C@@H](CCC(=O)O)C(=O)N[C@@H](CC(=O)O)C(=O)Nc1ccc2c(C(F)(F)F)cc(=O)oc2c1 (Ac-LEED-{AFC}),,inactive,inactive,2.33,,
C=C1[C@H]2CCC3[C@]4(C)CCC[C@@](C)(C(=O)O)C4CC[C@]3(C2)[C@H]1OC(C)=O (some centres not stated),,inactive,inactive,-17.6,,
COCCOCCOc1ccc(C2=N[C@@](C)(C(=O)O)CS2)c(O)c1,,inactive,inactive,1.67,,
O=c1[nH]ccc2cc(OC3CCNCC3)ccc12,,inactive,inactive,-7.14,,
CC(=O)c1c(O)cc2c(c1C)C(=O)CC(O)C2 (configuration not stated),,inactive,inactive,-14.5,,
C=C(C)C1CCC2(C(=O)O)CCC3(C(=O)O)C(CCC4C5(C)CCC(O)C(C)(C(=O)O)C5CCC43C)C12 (configuration not stated),,inactive,inactive,-3.82,,
Cc1ccc2c(c1)C=Cc1cc(C)ccc1C2c1cn(Cc2ccc(C(=O)Nc3nn[nH]n3)o2)c(=O)[nH]c1=S,,inactive,inactive,-8.33,,
Cc1cc2c(F)c(Oc3ncnn4cc(OCC(C)O)c(C)c34)ccc2[nH]1 (configuration not stated),,inactive,inactive,-26.8,,
CCC[C@@H]1C[C@@H](C(=O)N[C@@H]([C@H]2O[C@H](SC)[C@H](O)[C@@H](O)[C@@H]2O)[C@@H](C)O)N(C)C1,,inactive,inactive,7,,
CC1=C2C[C@H]3O[C@@]3(C)CCC3O[C@@]3(C)C[C@@]2(O)OC1=O (some centres not stated),,inactive,inactive,-2.29,,
CC1OC(OC2C(C)OC(OC3C(OC(=O)C45CCC(C)(C)CC4C4=CCC6C7(C)CCC(OC8OC(C(=O)O)C(O)C(O)C8OC8OC(CO)C(O)C(OC9OC(C)C(O)C(O)C9O)C8O)C(C)(CO)C7CCC6(C)C4(C)CC5)OC(CO)C(O)C3O)C(O)C2O)C(O)C(O)C1O (configuration not stated),,,,13.4,-1.8% [at 11.2 µM],-5.04% [at 11.2 µM]
C[C@@H]1O[C@@H](O[C@H]2[C@H](OC(=O)[C@]34CCC(C)(C)C[C@H]3C3=CCC5[C@@]6(C)CC[C@H](O[C@@H]7O[C@H](CO[C@@H]8OC[C@H](O)[C@H](O)[C@H]8O[C@@H]8OC[C@@H](O)[C@H](O)[C@H]8O)[C@@H](O)[C@H](O)[C@H]7O)C(C)(C)C6CC[C@@]5(C)[C@]3(C)C[C@H]4O)O[C@H](CO)[C@@H](O)[C@@H]2O)[C@H](O[C@@H]2O[C@H](CO)[C@@H](O)[C@H](O)[C@H]2O)[C@H](O)[C@H]1O[C@@H]1OC[C@@H](O)[C@H](O[C@@H]2OC[C@@H](O)[C@H](O)[C@H]2O)[C@H]1O (some centres not stated),,,,-9.92,6.45% [at 11.2 µM],8.82% [at 11.2 µM]
O=C(O)CCc1cc2ccoc2cc1O[C@@H]1O[C@H](CO[C@@H]2OC[C@](O)(CO)[C@H]2O)[C@@H](O)[C@H](O)[C@H]1O,,inactive,inactive,-11.5,,

SMILES,Potency [1],Potency [2],Potency [3],activation [1] [%],"activity change, negative = inhibition [2]","activity change, negative = inhibition [3]"
C=C(C)C(=O)O[C@H]1C[C@@](C)(OC(C)=O)[C@@]2(O)CC[C@@](C)(O)[C@H](OC(C)=O)[C@@]23OC(=O)C(COC)=C13,,inactive,inactive,-9.16,,
C=C1CCC2C(C)(C(=O)OC)CCCC2(C)C1CCC(C)CC(=O)O (configuration not stated),,inactive,inactive,-13,,
C=C1C(=O)O[C@@H]2C[C@@]3(C)CCC[C@H](C)C3=C[C@H]12,19 µM (active),inactive,inactive,,,
COC(=O)C1=CO[C@@H](O[C@@H]2O[C@H](CO)[C@@H](O)[C@H](O)[C@H]2O)[C@@H]2C(C)CC(=O)[C@]12O (some centres not stated),,inactive,inactive,1.79,,
CC(C)(C)[C@H](NC(=O)c1ccc(N)c(Cl)c1)C(=O)N1CCC[C@H]1C(=O)N[C@H](C#N)CC(=O)O,,inactive,inactive,-7,,
CC1(C)CC[C@]2(C(=O)O[C@@H]3O[C@H](CO)[C@@H](O)[C@H](O)[C@H]3O)CC[C@]3(C)C(=CCC4[C@@]5(C)CC[C@H](OC6OC(C(=O)O)C(OC7OC(CO)C(O)C(O)C7O)C(O)C6O)C(C)(C)C5CC[C@]43C)C2C1 (some centres not stated),,inactive,inactive,-16.8,,
C=C(C(=O)O)C1CCC(C)C2CCC(=O)OC2(C)C1 (configuration not stated),,inactive,inactive,18.8,,
Cc1ccccc1C(=O)Nc1ccc(C(=O)N2CCC[C@@H](O)c3cc(Cl)ccc32)c(C)c1,,inactive,inactive,0,,
C[C@H](CCC(=O)O)[C@H]1CC[C@H]2[C@@H]3C[C@H](O)[C@@H]4C[C@H](O)CC[C@]4(C)[C@H]3CC[C@]12C,,inactive,inactive,1,,
C=C(C)C1CCC2(C(=O)OC3OC(COC4OC(CO)C(O)C(O)C4O)C(OC4OC(C)C(O)C(O)C4O)C(O)C3O)CCC3(C(=O)O)C(CCC4C5(C)CCC(=O)C(C)(C)C5CCC43C)C12 (configuration not stated),,inactive,inactive,-8.4,,
C/C=C(/C)C(=O)OC1CC(C)(C)CC2C3=CCC4C5(C)CCC(O[C@@H]6O[C@H](C(=O)O)[C@@H](O)[C@H](O)[C@H]6O[C@@H]6O[C@H](CO)[C@H](O)[C@H](O[C@@H]7OC[C@H](O)[C@H](O)[C@H]7O[C@@H]7O[C@H](CO)[C@@H](O)[C@H](O)[C@H]7O)[C@H]6O)C(C)(C)C5CCC4(C)C3(C)C(O)C(O)C12CO (some centres not stated),,,,0.893,-0.94% [at 11.2 µM],-6.72% [at 11.2 µM]
C=C1CC[C@@H]2[C@](C)(CO[C@@H]3O[C@H](CO)[C@@H](O)[C@H](O)[C@H]3O)[C@H](O)CC[C@@]2(C)[C@@H]1C/C=C1/C(=O)OC[C@H]1O,,inactive,inactive,-8.93,,
CCC(C)/C=C(C)/C=C/C1=CC2=C(Cl)C(=O)C(C)(OC(C)=O)C(=O)C2=CN1C1CCCCN(C(CCC(N)=O)C(=O)O)C1=O (configuration not stated),,inactive,inactive,2.68,,
CC(=O)NC(C(=O)OC1CCC(C)(C)C2CC=C3C(=O)OCC3C12C)C(C)C (configuration not stated),,inactive,inactive,9.16,,
CC(C)=CC1C[C@](C)(O)[C@@H]2[C@H]3CCC4[C@@]5(C)CC[C@H](O[C@@H]6OC[C@H](O)[C@H](O[C@@H]7O[C@H](CO[C@@H]8O[C@H](CO)[C@@H](O)[C@H](O)[C@H]8O)[C@@H](O)[C@H](O)[C@H]7O)[C@H]6O[C@@H]6O[C@@H](C)[C@H](O)[C@@H](O)[C@H]6O)C(C)(C)[C@@H]5CC[C@@]4(C)[C@@]34CO[C@@]2(C4)O1 (some centres not stated),,inactive,inactive,-4.46,,
C=CC(C)(O)CC/C=C(\C)COC1O[C@H](CO)[C@@H](O)[C@H](O)[C@H]1O (some centres not stated),,inactive,inactive,-14.5,,
C=CC(C)(C)C12C=C(OC)C(=O)N3C(C(C)C)C(=O)NC31N(OC)c1ccccc12 (configuration not stated),,inactive,inactive,-9.16,,
CC(O)(CC(=O)O)CC(=O)O[C@@H]1[C@@H](O)[C@H](OCCc2ccccc2)O[C@H](CO)[C@H]1O (some centres not stated),,inactive,inactive,3.82,,
O=C(OC1C[C@H]2CC[C@@H](C1)[N+]21CCCC1)C(O)(c1ccccc1)c1ccccc1 (some centres not stated),,inactive,inactive,5.18,,
CC(C)(C)c1ccc(C(=O)Nc2cn3cc(-n4ccnc4)ccc3n2)cc1,,inactive,inactive,1.79,,
CCC(=O)O[C@H]1C(C)(C)[C@H]([C@@H](O)C(=O)OC)[C@]2(C)C(=O)[C@@]1(O)[C@H]1O[C@]13C1CC(=O)O[C@@H](c4ccoc4)[C@]1(C)CCC32 (some centres not stated),,inactive,inactive,-20.6,,
C[C@@H]1CC[C@]2(C(=O)O)CC[C@]3(C)C(=CCC4[C@@]5(C)CC[C@H](O)[C@](C)(C(=O)O)C5CC[C@]43C)C2[C@]1(C)O (some centres not stated),,inactive,inactive,8.4,,
